About 14,000 (4.5%) of roughly 310,000 compounds showed an effect of 50% or more. Effects have a minus sign here. The list comes from a sample in which strong results are over-represented; it also holds similar structures and randomly drawn compounds.
target: human ether-à-go-go-related gene (hERG) potassium channel (human, UniProt Q12809); assay: primary screen, population patch clamp on CHO cells stably expressing hERG; higher = less effect of the substance
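Note: peak tail current of the secondary pulse compared with the same well before compound.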

human ether-à-go-go-related gene (hERG) potassium channel, sequence (Q12809 whole entry, looked up): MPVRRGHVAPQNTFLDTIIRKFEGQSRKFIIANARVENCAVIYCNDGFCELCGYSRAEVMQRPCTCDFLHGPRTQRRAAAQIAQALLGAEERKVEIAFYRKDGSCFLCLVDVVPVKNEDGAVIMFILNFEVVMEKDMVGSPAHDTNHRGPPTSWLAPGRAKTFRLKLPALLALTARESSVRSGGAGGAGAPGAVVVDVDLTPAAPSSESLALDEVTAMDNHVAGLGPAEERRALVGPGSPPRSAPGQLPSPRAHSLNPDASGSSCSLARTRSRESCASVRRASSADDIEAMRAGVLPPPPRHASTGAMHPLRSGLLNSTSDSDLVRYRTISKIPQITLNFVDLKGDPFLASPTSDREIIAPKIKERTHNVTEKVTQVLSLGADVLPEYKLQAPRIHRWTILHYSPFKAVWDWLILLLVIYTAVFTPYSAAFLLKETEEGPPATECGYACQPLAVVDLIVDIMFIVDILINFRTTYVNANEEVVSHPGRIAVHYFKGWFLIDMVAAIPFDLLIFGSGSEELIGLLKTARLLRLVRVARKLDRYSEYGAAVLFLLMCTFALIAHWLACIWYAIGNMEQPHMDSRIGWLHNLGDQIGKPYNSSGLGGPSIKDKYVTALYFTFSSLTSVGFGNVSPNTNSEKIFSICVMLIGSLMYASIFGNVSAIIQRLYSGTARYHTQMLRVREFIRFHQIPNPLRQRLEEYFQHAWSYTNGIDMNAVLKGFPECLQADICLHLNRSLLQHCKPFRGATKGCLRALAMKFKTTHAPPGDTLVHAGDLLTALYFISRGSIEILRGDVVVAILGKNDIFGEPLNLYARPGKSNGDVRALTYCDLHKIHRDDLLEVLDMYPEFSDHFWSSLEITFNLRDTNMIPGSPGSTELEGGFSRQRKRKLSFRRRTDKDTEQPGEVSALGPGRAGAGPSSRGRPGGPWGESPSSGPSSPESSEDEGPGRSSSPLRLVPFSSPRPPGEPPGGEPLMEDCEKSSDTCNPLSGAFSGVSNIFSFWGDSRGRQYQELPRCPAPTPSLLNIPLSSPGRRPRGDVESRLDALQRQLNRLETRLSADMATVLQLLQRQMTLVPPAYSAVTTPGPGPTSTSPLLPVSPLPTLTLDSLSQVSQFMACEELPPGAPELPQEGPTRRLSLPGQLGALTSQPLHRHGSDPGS

| SMILES | hERG current change (%, negative = inhibition) at 10uM |
| --- | --- |
| CC1CCN(C(c2cc3cc4c(cc3[nH]c2=O)OCO4)c2nnnn2CC2CCCO2)CC1 (centres unmarked) | -3.99% |
| CCOc1ccc(C(=O)Nc2c3c(nn2-c2ccccc2)CS(=O)(=O)C3)cc1 | 4.84% |
| O=C(Nc1ccc2c(c1)OCO2)C1Cc2ccccc2CN1S(=O)(=O)c1cccs1 (centres unmarked) | 4.05% |
| N=c1c(C(=O)NCCN2CCOCC2)cc2c(=O)n3ccccc3nc2n1CCCN1CCOCC1 | -4.43% |
| CCOC(=O)c1sc(NC(=O)c2ccc3ncsc3c2)nc1C | 10.8% |
| CN(C)S(=O)(=O)c1ccc(C(=O)OCC(=O)Nc2ccccc2OC(F)F)cc1 | -5.82% |
| Cc1ccccc1OCC(=O)Nc1ccc2c(c1)OCO2 | -7.9% |
| Cc1cc(NC(=O)C(C)SCC(=O)OCC(=O)N(C)c2ccccc2)no1 (centres unmarked) | -7% |
| NS(=O)(=O)c1ccc(CCNC(=O)c2ccc(OCC3CCCO3)cc2)cc1 (centres unmarked) | 19.9% |
| Cc1cccc(N2CCN(C(=O)CNC(=O)c3ccccc3)CC2)c1C | -30.6% |
| O=C(NC(=S)N1CCCCC1c1cccnc1)c1ccc(F)cc1 (centres unmarked) | 5.06% |
| O=S(=O)(c1ccc(Cl)cc1)c1nc(-c2ccco2)oc1N1CCCCC1 | -7.91% |
| COC(=O)c1cc(C(=O)OCC(=O)N(C)C2CCS(=O)(=O)C2)cc([N+](=O)[O-])c1 (centres unmarked) | 7.96% |
| O=C(CCC1CCN(C(=O)c2ccco2)CC1)NCc1ccc(F)cc1 | -72.6% |
| CCN(CC)CCn1c2c(c(SCC(=O)Nc3ccc(C)c(F)c3)nc1=O)CCCC2 | -70.1% |
| CC(C)c1ccc(S(=O)(=O)N2CCN(CC(=O)c3ccc(O)c(O)c3)CC2)cc1 | -24.6% |
| C=CCn1c(SCc2ccc(C(=O)O)cc2)nc2sc(C)c(C)c2c1=O | -4.36% |
| CC(=O)n1cc([C@@H]2C=C(C(=O)N3CCOCC3)O[C@H](OCc3ccc(CO)cc3)C2)c2ccccc21 | -74.8% |
| Cn1nnnc1SCC(=O)N1CCN(c2ccc(Cl)cc2)CC1 | -51.2% |
| COc1cc(/C=C/C(=O)OCC(=O)NCc2ccco2)ccc1O | 3.65% |
| COC(=O)c1c(NC(=O)C(C)(C)C)sc2c1CCN(Cc1ccccc1)C2.Cl | -34.7% |
| COc1cc(CN2CCCC(N3CCN(c4ccc(F)cc4)CC3)C2)ccc1F (centres unmarked) | -64.4% |
| C[C@H](N)c1nnc(SCC(=O)c2ccc(Cl)cc2)o1 | -6.79% |
| Cc1ccc(N2CCN(S(=O)(=O)c3ccc4oc(=O)ccc4c3)CC2)cc1Cl | 3.42% |
| CCN1CCN(C(CNS(=O)(=O)c2ccc(OC)c(C)c2)c2cccnc2)CC1 (centres unmarked) | -70.2% |
| Cc1ccc(C(C)C)c(OCC(=O)OCC(=O)c2c(N)n(C)c(=O)n(C)c2=O)c1 | 3.36% |
| CN1CCN(S(=O)(=O)c2cccc(C(=O)Nc3sccc3C(N)=O)c2)CC1 | -75.4% |
| O=C(C1=C[C@@H](c2coc3ccccc3c2=O)C[C@@H](OCc2ccc(CO)cc2)O1)N1CCN(Cc2ccccc2)CC1 | -48% |
| CCOc1ccc(NC(=O)CSc2nnc(C3CC3)n2C2CC2)cc1 | -15.7% |

Reference: publication PMC4336329 (PLoS ONE, 2015)
